The results in this text go back to PubChem BioAssay (NCI).

Holding throughout (experiment): NCI-60 one-dose screen, 48 h (100 = growth as untreated, 0 = no growth, -100 = all killed)
The subject of assay [1] is BT-549 breast. As to conditions: 10 µM unless noted.
For assay [2], the system named is MDA-MB-435 melanoma. As to conditions: 10 µM unless noted.
The subject of assay [3] is SW-620 colon. As to conditions: 10 µM unless noted.
In assay [4] the test system is MCF7 breast. As to conditions: 10 µM.
Assay [5] concerns HCT-116 colon. As to conditions: 10 µM unless noted.
For assay [6], the system named is HCC-2998 colon. As to conditions: 10 µM unless noted.
Assay [7] concerns KM12 colon. As to conditions: 10 µM unless noted.

The panel holds about 83,000 compounds, 20% with a hit somewhere; the sample as a whole holds those more often.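 Step 1: grow cells in 96-well plates. Step 2: add test compound at a single concentration. Step 3: incubate 48 h. Step 4: record percent growth.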 Values without a mark were called inactive. Calls of active or inactive are those of the source. Rule for the calls: active = growth percent below 10; inactive = the rest.

Regarding `COc1cc(C(=O)O/N=C(\N)Cc2cccc3ccccc23)cc(OC)c1OC`, the growth in assay [1] was 56.4%; in assay [2], -85.2% (active); in assay [3], -76.7% (active); in assay [4], -85.7% (active); in assay [5] it was -71.4% (active); in assay [6], -82.5% (active). Moreover, in assay [7], the growth was -68.4% (active).
As for `O=C(c1nc2ccccc2[nH]1)C1C(c2ccc(F)cc2)C2CC3CCCCC3N2[C@@]12C(=O)Nc1ccc(Cl)cc12` (some centres undefined), the growth is 77.4% in assay [1]; 42.4% in assay [2]; 41% in assay [3]; 21.4% in assay [4]; 28% in assay [5]; 43% in assay [6]. For the same compound, the growth in assay [7] is 43.9%.
Take `CCOC(=O)c1c(Cl)c2c(n1Cc1ccccc1)-c1oncc1CCC2`: the growth in assay [1] is 87.6%; in assay [2], -12.9% (active); in assay [3], 39.5%; in assay [4] it was 37.5%; in assay [5], 50.3%; in assay [6], 61.8%. In assay [7], the growth is 53.1%.
As for `COc1ccc(Cn2cc(Cn3cc(C=C4C(=O)NC(=O)NC4=O)c4ccccc43)nn2)cc1`, the growth in assay [1] is 99.5%; in assay [2], 90.8%; in assay [3], 85.9%; in assay [4] it was 75.8%; in assay [5], 80.1%; in assay [6], 109%. The growth in assay [7] was 93%.
In the case of `CCCCC(O)(c1ccc(Cl)cc1)C(CN1CCOCC1)c1ccc(Cl)cc1` (centres undefined), the growth is 59.5% in assay [1]; 26.2% in assay [2]; 47.1% in assay [3]; 17.7% in assay [4]; 33.2% in assay [5]; 24.6% in assay [6]. Further, in assay [7], the growth is 32.5%.
Consider `O=c1c(-c2nc3ccccc3[nH]2)cc2ccccc2n1Cc1cn(Cc2ccc(N3CCOCC3)cc2)nn1`, for which the growth is 45.9% in assay [1]; 76.6% in assay [2]; 70.7% in assay [3]; 56.8% in assay [4]; 83.6% in assay [5]; 93.2% in assay [6]. The growth in assay [7] was 87.3%.
For `O=C(Cn1cc(COc2ncnc3c2cnn3-c2ccccc2)nn1)Nc1cccc2ccccc12`, the growth in assay [1] was 99.5%; in assay [2], 94%; in assay [3], 99.1%; in assay [4] it was 85%; in assay [5] it was 102%; in assay [6] it was 104%. The growth in assay [7] is 93.8%.
Take `COc1ccc(N2C(=O)CC(c3cc(OC)c(OC)c(OC)c3)C3C2=NC(=O)N3C)cc1` (centres undefined): the growth is 109% in assay [1]; 101% in assay [2]; 102% in assay [3]; 98.1% in assay [4]; 106% in assay [5]; 117% in assay [6]. Moreover, in assay [7], the growth is 105%.
Regarding `O=C(N/N=C/c1ccccc1O)C(=O)Nc1ccc(F)cc1`, the growth in assay [1] was 59.3%; in assay [2], 59.3%; in assay [3], 44.5%; in assay [4], 20.9%; in assay [5], 37.6%; in assay [6], 38.8%. Further, the growth in assay [7] was 42.3%.
Consider `NNC(=O)CNC(=O)Nc1n[nH]c(=S)s1`, for which the growth is 116% in assay [1]; 110% in assay [2]; 102% in assay [3]; 93.8% in assay [4]; 94.1% in assay [5]; 106% in assay [6]. The growth in assay [7] was 100%.
In the case of `COc1ccc(Nc2cc(C)nc(NCc3ccccc3)n2)cc1`, the growth in assay [1] is 97.6%; in assay [2], 18.5%; in assay [3], 15%; in assay [4], 11.1%; in assay [5] it was 15.4%; in assay [6], 21.2%. The growth in assay [7] is 5.56% (active).
`Cc1ccc2[nH]c(=O)cc(-n3nncc3Cn3c4ccccc4c4ccccc43)c2c1`: the growth in assay [1] is 96.6%; in assay [2], 100%; in assay [3] it was 97.9%; in assay [4], 99.5%; in assay [5], 97.8%; in assay [6], 101%. Moreover, the growth in assay [7] is 103%.
`NC(CCl)=NCCC[C@H](N)C(=O)O`: the growth was 129% in assay [1]; 100% in assay [2]; 100% in assay [3]; 84.8% in assay [4]; 99% in assay [5]; 99.9% in assay [6]. In addition, in assay [7], the growth was 106%.
On to `COc1cc(/C=C2\CN(S(=O)(=O)c3ccccc3)C/C(=C\c3cc(CN4CCCC4)c(O)c(OC)c3)C2=O)cc(CN2CCCC2)c1O`, for which the growth in assay [1] was 33.5%; in assay [2] it was -37.1% (active); in assay [3], 4.93% (active); in assay [4] it was 5.38% (active); in assay [5], -81.1% (active); in assay [6], -87.9% (active). Besides, the growth in assay [7] is -56.3% (active).
Consider `COc1ccc(C(=O)Nc2ccc3nc(N4CCCCC4)cc(C)c3c2)cc1OC`, for which the growth was 90.6% in assay [1]; 88.2% in assay [2]; 23.7% in assay [3]; 80.2% in assay [4]; 64.2% in assay [5]; 66.5% in assay [6]. Also, the growth in assay [7] was 23.7%.
Regarding `CCOc1ccc(Nc2ccnc3cc(Cl)ccc23)cc1`, the growth in assay [1] was 14.4%; in assay [2], -7.51% (active); in assay [3], 14.5%; in assay [4] it was 4.41% (active); in assay [5], 9.4% (active); in assay [6] it was 12.2%. In addition, the growth in assay [7] is 6.96% (active).
As for `COc1cc2nc(NC3CCC3)nc(NC3CCN(C(C)C)CC3)c2cc1OC`, the growth is 72.5% in assay [1]; -48% (active) in assay [2]; 38.7% in assay [3]; 29.5% in assay [4]; 48.1% in assay [5]; 22.7% in assay [6]. For the same compound, the growth in assay [7] was 62.9%.
